Where “and” joins values, the source holds several entries; their conditions need not be identical. Equal values may be shown once. Among all 5,500 compounds or so, about 2,000 (36%) were called active. Roughly 18% stayed inconclusive and do not appear here. Rule as the data show it: active = normalized growth mostly below about 0.91 (no sharp cut-off); inconclusive = no clear call, values can overlap the other calls; inactive = mostly above about 0.92. The list shows a part of the results.
Test: chemical genetic growth profiling, strain panel (AID 1159580);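 also: tested at 20 µM; growth read once vehicle control cultures reached saturation at 30 °C; 1 = growth at the plate median or of vehicle wells; lower values mean less growth of the strain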
Settings: S. cerevisiae deletion strains, growth OD

Measured: normalized growth

O=C(O)CC[N+](=O)[O-]
inactive: locus YAL013W, strain DEP1, hits give low values 0.991 and 0.999 | locus YAL021C, strain ccr4, hits give low values 0.987 | locus YAL026C, strain drs2, hits give low values 1.01 | locus YAL030W, strain snc1, hits give low values 1 | locus YAL040C, strain CLN3, hits give low values 0.99 | locus YBL061C, strain skt5, hits give low values 1.01 | locus YBR009C, strain hhf1, hits give low values 1.01 | locus YBR021W, strain FUR4, hits give low values 1.12 | locus YBR023C, strain chs3, hits give low values 1.01 | locus YBR171W, strain sec66, hits give low values 1.01 | locus YBR229C, strain ROT2, hits give low values 1.01 | locus YBR231C, strain swc5, hits give low values 1.02 | locus YBR279W, strain paf1, hits give low values 0.999 | locus YCL011C, strain gbp2, hits give low values 1.02 | locus YCL016C, strain dcc1, hits give low values 1 | locus YCL029C, strain bik1, hits give low values 0.985 | locus YCL061C, strain MRC1 (second series), hits give low values 1 | locus YCL061C, strain MRC1, hits give low values 1 | locus YCL069W, strain vba3, hits give low values 0.996 | locus YCR088W, strain abp1, hits give low values 1 | locus YDL005C, strain med2, hits give low values 1 | locus YDL035C, strain GPR1, hits give low values 0.976 | locus YDL040C, strain nat1, hits give low values 0.988 | locus YDL074C, strain BRE1, hits give low values 0.999 | locus YDL101C, strain DUN1, hits give low values 0.998 | locus YDL134C, strain PPH21, hits give low values 0.997 | locus YDL185W, strain tfp1, hits give low values 0.962 | locus YDL192W, strain arf1, hits give low values 0.974 | locus YDR001C, strain nth1, hits give low values 0.993 | locus YDR069C, strain doa4, hits give low values 1.02 | locus YDR101C, strain arx1, hits give low values 0.986 | locus YDR137W, strain rgp1, hits give low values 0.999 | locus YDR150W, strain NUM1, hits give low values 0.972 and 1 | locus YDR159W, strain sac3, hits give low values 1.02 | locus YDR162C, strain NBP2, hits give low values 1.01 | locus YDR195W, strain ref2 0.977 | locus YDR297W, strain sur2, hits give low values 1.02 | locus YDR318W, strain mcm21, hits give low values 0.984 | locus YDR334W, strain swr1, hits give low values 1.01 | locus YDR335W, strain msn5, hits give low values 1 | locus YDR363W, strain ESC2, hits give low values 1.01 | locus YDR388W, hits give low values 0.993 | locus YDR392W, strain spt3, hits give low values 1.02 | locus YDR502C, strain sam2, hits give low values 0.988 | locus YEL003W, strain gim4, hits give low values 1.02 | locus YEL037C, strain rad23, hits give low values 1 | locus YEL061C, strain CIN8 (second series), hits give low values 1 | locus YEL061C, strain CIN8, hits give low values 0.994 | locus YER002W, strain NOP16, hits give low values 1.01 | locus YER015W, strain faa2, hits give low values 1 | locus YER016W, strain bim1, hits give low values 1.01 | locus YER110C, hits give low values 0.963 | locus YER111C, strain swi4, hits give low values 1.01 | locus YER155C, strain BEM2 (second series), hits give low values 1.03 | locus YER155C, strain BEM2, hits give low values 0.99 | locus YER167W, strain BCK2, hits give low values 0.988 | locus YFR010W, strain ubp6, hits give low values 1.01 | locus YGL078C, strain dbp3, hits give low values 0.979 | locus YGL086W, strain mad1, hits give low values 0.982 | locus YGL167C, strain pmr1, hits give low values 1.01 | locus YGL173C, strain kem1, hits give low values 1.02 | locus YGL227W, strain vid30, hits give low values 1 | locus YGL240W, strain doc1, hits give low values 1.04 | locus YGL248W, strain PDE1, hits give low values 1 | locus YGL253W, strain hxk2, hits give low values 1.01 | locus YGR078C, strain PAC10, hits give low values 0.986 | locus YGR135W, strain pre9, hits give low values 0.997 | locus YGR229C, strain SMI1, hits give low values 0.992 and 1 | locus YGR252W, strain gcn5, hits give low values 0.977 | locus YHR013C, strain ard1, hits give low values 0.997 | locus YHR027C, strain rpn1, hits give low values 0.997 | locus YHR030C, strain SLT2, hits give low values 0.983 and 0.976 | locus YHR079C, strain IRE1 (second series), hits give low values 0.996 | locus YHR079C, strain IRE1, hits give low values 0.976 | locus YHR094C, strain hxt1, hits give low values 0.978 | locus YHR129C, strain ARP1, hits give low values 0.986 | locus YHR142W, strain chs7, hits give low values 1.02 | locus YHR200W, strain rpn10, hits give low values 0.973 | locus YIL066C, strain RNR3, hits give low values 0.981 | locus YIL073C, strain SPO22, hits give low values 0.934 | locus YIL125W, strain kgd1, hits give low values 0.984 | locus YIR030C, strain dcg1, hits give low values 0.986 | locus YJL092W, strain hpr5, hits give low values 1 | locus YJL095W, strain BCK1 (second series), hits give low values 1.01 | locus YJL095W, strain BCK1, hits give low values 1 and 1.01 | locus YJL115W, strain asf1, hits give low values 0.997 | locus YJL129C, strain trk1, hits give low values 1.01 | locus YJL134W, strain LCB3, hits give low values 0.991 | locus YJL154C, strain vps35, hits give low values 0.996 | locus YJL164C, strain tpk1, hits give low values 0.993 | locus YJL166W, strain qcr8, hits give low values 1.02 | locus YJL168C, strain set2, hits give low values 0.99 | locus YJL187C, strain SWE1 (second series), hits give low values 0.982 | locus YJL187C, strain SWE1, hits give low values 1.01 | locus YJR043C, strain POL32, hits give low values 0.98 | locus YJR066W, strain TOR1, hits give low values 0.935

From PubChem BioAssay AID1159580 (chemical genetic matrix, 2015)
